High-throughput results: PubChem BioAssay, The Scripps Research Institute Molecular Screening Center
GPR151 activ = human GPR151 activation. Q8TDV0. PathHunter beta-arrestin GPR151 cells, luminescence. activation, % at 11.2 µM. 650,000 compounds, 1% hits. AID 1508602; in the data active = activation above about 4.9%;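 note: 0% = median of compound wells and 100% = cells with positive control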
MITF primary = blocks human microphthalmia-associated transcription factor; AlphaScreen MITF homodimerization, bead proximity signal; inhibition, % at 2.6 µM; 650,000 compounds, 0.91% hits; in the data active = inhibition above about 50%;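 note: 0% = vehicle wells with protein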
FBW7 act = human FBW7 E3 ligase activation, primary screen | Q969H0 | AlphaScreen FBW7–phospho-cyclin E peptide binding, activator screen | normalized activity (activation), % at 26.1 µM | 650,000 compounds, 0.13% hits | AID 1259310; in the data active = normalized activity above about 1.9%;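 note: purified mutant Fbw7 with reduced substrate affinity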
Target sequence (Q969H0 whole entry, looked up): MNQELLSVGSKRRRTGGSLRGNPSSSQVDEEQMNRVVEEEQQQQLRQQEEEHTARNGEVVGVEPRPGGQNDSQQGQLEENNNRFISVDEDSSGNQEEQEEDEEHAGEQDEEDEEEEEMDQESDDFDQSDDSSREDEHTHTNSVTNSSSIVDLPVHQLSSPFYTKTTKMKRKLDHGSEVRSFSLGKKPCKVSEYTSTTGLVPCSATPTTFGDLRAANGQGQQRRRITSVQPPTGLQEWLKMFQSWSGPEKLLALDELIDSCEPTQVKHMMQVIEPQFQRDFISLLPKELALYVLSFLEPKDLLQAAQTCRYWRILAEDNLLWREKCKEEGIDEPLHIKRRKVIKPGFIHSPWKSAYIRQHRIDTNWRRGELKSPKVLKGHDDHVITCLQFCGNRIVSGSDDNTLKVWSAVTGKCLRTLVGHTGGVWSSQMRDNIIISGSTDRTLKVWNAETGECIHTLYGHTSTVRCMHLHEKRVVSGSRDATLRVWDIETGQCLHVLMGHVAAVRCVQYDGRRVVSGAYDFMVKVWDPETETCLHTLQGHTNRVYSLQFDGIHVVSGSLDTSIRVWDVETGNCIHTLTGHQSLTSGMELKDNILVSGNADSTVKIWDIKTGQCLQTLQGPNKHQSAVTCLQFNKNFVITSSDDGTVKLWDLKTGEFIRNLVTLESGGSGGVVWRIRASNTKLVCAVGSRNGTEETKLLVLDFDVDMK
TEAD-YAP inh = TEAD-YAP interaction inhibition | HEK-TIYL cells, TEAD-Gal4/YAP UAS-luciferase luminescence | inhibition, % at 9.12 µM | 640,000 compounds, 1.4% hits; in the data active = inhibition above about 32%;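 note: 0% = median of test compound wells and 100% = reference inhibitor wells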
MITF inh conf = human MITF inhibition, confirmation; AlphaScreen MITF homodimerization, biotin/His-MITF beads; AID 1259372; inhibition, % at 2.6 µM; shares compounds with MITF primary; 4,700 compounds, 16% hits;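 active = inhibition above a cutoff derived from the DMSO control wells, cut at about 28% in these data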;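 note: 0% = MITF dimer wells with DMSO only; inhibitors lower the bead chemiluminescence by keeping MITF from dimerizing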
AS interf DR = optically interferes with AlphaScreen signal in dose response; IC50, µM; AID 1259373; 480 compounds, 6% hits; shares compounds with MITF primary; AlphaScreen optical interference counterscreen, cell-free; call rule not given here
AS interf ctr = counter-screen: compounds optically interfering with AlphaScreen. shares compounds with MITF primary. LysRS AlphaScreen counterscreen, signal interference, triplicate. inhibition, % at 2.6 µM. 4,700 compounds, 7.6% hits;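 active = inhibition above a cutoff derived from the DMSO control wells, cut at about 30% in these data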
An asterisk follows results filed as active. Only some compounds are listed: those with a hit (about 3.5% of all), similar ones and a draw of the others.

What do the screens show for `O=c1c2cccnc2n(Cc2cccc(F)c2)c(=O)n1Cc1ccc(F)cc1`?
GPR151 activ: -1; MITF primary: -5; FBW7 act: 0; TEAD-YAP inh: -6

Results for CCCCn1nnnc1SCC(=O)Nc1cccc(C)c1 ?
GPR151 activ: 0; MITF primary: 21; FBW7 act: 0; TEAD-YAP inh: -7

What do the screens show for `c1ccc(N2CCCC2=Nc2ccncc2)cc1`?
GPR151 activ: 0; MITF primary: 68*; FBW7 act: 0; TEAD-YAP inh: -2; MITF inh conf: 6; AS interf ctr: 11

How did Oc1c(C=Nc2ccc(I)cc2)sc2ccccc12 do in these assays?
GPR151 activ: 0; MITF primary: 10; FBW7 act: 0; TEAD-YAP inh: 14

Results for O=c1[nH]c(CSc2cccc[n+]2[O-])nc2ccsc12 ?
GPR151 activ: -3; MITF primary: 5; FBW7 act: 0; TEAD-YAP inh: -7

What do the screens show for `C/C(=N/NC(=O)COc1cccc(Cl)c1)c1ccc(Br)cc1`?
GPR151 activ: -1; MITF primary: -7; FBW7 act: 0; TEAD-YAP inh: 7

How did Cc1ccc2occ(CN3CCN(c4ccccc4)CC3)c(=O)c2c1 do in these assays?
GPR151 activ: 3; MITF primary: 23; FBW7 act: 0; TEAD-YAP inh: -3

What do the screens show for `COc1cc(CN2CCN(C3CCCCCC3)CC2)cc(OC)c1O`?
GPR151 activ: 0; MITF primary: 58*; FBW7 act: 1; TEAD-YAP inh: -8; MITF inh conf: 6; AS interf ctr: 14

Results for O=C(N/N=C/c1cc([N+](=O)[O-])ccc1O)C(=O)Nc1ccccc1OC(F)(F)C(F)F ?
GPR151 activ: -1; MITF primary: 2; FBW7 act: 0; TEAD-YAP inh: 8

What do the screens show for `Cc1ccc(-n2nc3c(c2NC(=O)c2cc([N+](=O)[O-])ccc2Cl)CS(=O)(=O)C3)cc1`?
GPR151 activ: 2; MITF primary: 5; FBW7 act: 0; TEAD-YAP inh: 16

How did CCN(CC)CCNS(=O)(=O)c1ccc2[nH]cc(C(=O)O)c(=O)c2c1 do in these assays?
GPR151 activ: 0; MITF primary: 52*; FBW7 act: 0; TEAD-YAP inh: 2; MITF inh conf: 5; AS interf ctr: 5

What do the screens show for `COc1ccccc1N=c1oc2ccccc2cc1C(=O)Nc1ccc(Cl)cc1Cl`?
GPR151 activ: 2; MITF primary: -2; FBW7 act: 0; TEAD-YAP inh: 4

How did CCCCCCN(CCCCCC)CC(=O)Nc1c(C)c(CC)nc2ccccc12 do in these assays?
GPR151 activ: 1; MITF primary: 69*; FBW7 act: 0; TEAD-YAP inh: 9; MITF inh conf: 7; AS interf ctr: 6

Results for FC(F)(F)c1ccccc1CN1CCN(C2CCCCCC2)CC1 ?
GPR151 activ: 1; MITF primary: 78*; FBW7 act: 0; TEAD-YAP inh: 8; MITF inh conf: 9; AS interf ctr: 24

How did CC1CN(Cc2ccccc2Cl)CC(C)O1 (stereo unspecified) do in these assays?
GPR151 activ: 0; MITF primary: 80*; FBW7 act: 1; TEAD-YAP inh: 3; MITF inh conf: -2; AS interf ctr: 6

Results for COCCCNCCCCOc1ccc(C(C)C)c(C)c1 ?
GPR151 activ: 0; MITF primary: 58*; FBW7 act: 0; TEAD-YAP inh: 7; MITF inh conf: 4; AS interf ctr: 15

Results for c1ccc(C(CN2CCOCC2)c2ccccc2)cc1 ?
GPR151 activ: -1; MITF primary: 57*; FBW7 act: 0; TEAD-YAP inh: -8; MITF inh conf: -9; AS interf ctr: 2

What do the screens show for `O=C(Nc1ccc(-c2noc(-c3ccc([N+](=O)[O-])cc3Cl)n2)cc1)c1ccc(Br)o1`?
GPR151 activ: 0; MITF primary: 0; FBW7 act: 0; TEAD-YAP inh: -17

How did O=C(NN1C(=O)/C(=C\c2ccco2)SC1=S)c1ccccc1Cl do in these assays?
GPR151 activ: 0; MITF primary: 35; FBW7 act: 0; TEAD-YAP inh: 1

Results for CCc1cc2c3c(c1)C1(C(=O)N3C(C)(C)C=C2C)C(C#N)=C(N)OC2=C1C(=O)CC(C)(C)C2 (stereo unspecified) ?
GPR151 activ: 0; MITF primary: 14; FBW7 act: 0; TEAD-YAP inh: 3

How did Cc1cc(Br)ccc1OCCOCCn1ccnc1 do in these assays?
GPR151 activ: -2; MITF primary: 63*; FBW7 act: 0; TEAD-YAP inh: -6; MITF inh conf: 3; AS interf ctr: 8

What do the screens show for `O=C(O)/C(=C\C(=O)c1ccccc1)NCc1ccccc1`?
GPR151 activ: 1; MITF primary: 13; FBW7 act: 0; TEAD-YAP inh: -52

How did O=C(CNCCc1ccc(Cl)cc1)NCc1ccc2c(c1)OCO2 do in these assays?
GPR151 activ: -1; MITF primary: 60*; FBW7 act: 1; TEAD-YAP inh: 11; MITF inh conf: 6; AS interf ctr: 21

Results for Cc1ccc(S(=O)(=O)NN2C(=O)c3ccccc3NC2c2cccs2)cc1 (stereo unspecified) ?
GPR151 activ: -1; MITF primary: -14; FBW7 act: 0; TEAD-YAP inh: -5

What do the screens show for `O=C(c1cccnc1)N1CCN(Cc2ccc(F)cc2)CC1`?
GPR151 activ: 1; MITF primary: 79*; FBW7 act: 0; TEAD-YAP inh: 3; MITF inh conf: 7; AS interf ctr: 4

What do the screens show for `Cn1c(-c2cccc([N+](=O)[O-])c2)cnc1NCc1cccc(F)c1`?
GPR151 activ: 0; MITF primary: 52*; FBW7 act: 0; TEAD-YAP inh: -11; MITF inh conf: -8; AS interf ctr: -8

What do the screens show for `O=C1c2ccccc2NC(c2ccc(Cl)cc2)N1c1ccc(Cl)cc1` (stereo unspecified)?
GPR151 activ: -1; MITF primary: 10; FBW7 act: 0; TEAD-YAP inh: -14

Results for CCOc1cccc(OCCCCN2CCN(C)CC2)c1 ?
GPR151 activ: -2; MITF primary: 71*; FBW7 act: 0; TEAD-YAP inh: 2; MITF inh conf: 13; AS interf ctr: 14

Results for COc1ccc(-c2cc(C(=O)Nc3cccc(C(F)(F)F)c3)c3ccccc3n2)cc1 ?
GPR151 activ: 1; MITF primary: -10; FBW7 act: 0; TEAD-YAP inh: 2

Results for O=C(Cc1ccccc1)N1CCC(N2CCN(Cc3ccccc3)CC2)CC1 ?
GPR151 activ: 1; MITF primary: 66*; FBW7 act: 0; TEAD-YAP inh: 6; MITF inh conf: 2; AS interf ctr: 9
